Where “and” joins values, the source holds several entries; their conditions need not be identical. Identical values can stand only once. Among all 5,500 compounds or so, about 2,000 (36%) were called active. About 18% were inconclusive and are not listed. Rule as the data show it: active = normalized growth mostly below about 0.91 (no sharp cut-off); inconclusive = no clear call, values can overlap the other calls; inactive = mostly above about 0.92. This is one part of the list.
Test: chemical genetic growth profiling, strain panel (AID 1159580);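 also: tested at 20 µM; growth read once vehicle control cultures reached saturation at 30 °C; 1 = growth at the plate median or of vehicle wells; lower values mean less growth of the strain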
Conditions: growth OD

Measured: normalized growth

CSCCC(N)C(=O)NC(CC(C)C)C(=O)NC(Cc1ccccc1)C(=O)O (configuration not stated)
inactive: S. cerevisiae deletion strains, locus YAL013W, strain DEP1, active compounds read low 1.01 | S. cerevisiae deletion strains, locus YBR021W, strain FUR4, active compounds read low 1.02 | S. cerevisiae deletion strains, locus YBR229C, strain ROT2, active compounds read low 1.01 | S. cerevisiae deletion strains, locus YCL029C, strain bik1, active compounds read low 0.987 | S. cerevisiae deletion strains, locus YDL035C, strain GPR1, active compounds read low 1.02 | S. cerevisiae deletion strains, locus YDL074C, strain BRE1, active compounds read low 1.05 | S. cerevisiae deletion strains, locus YDL101C, strain DUN1, active compounds read low 1.02 | S. cerevisiae deletion strains, locus YDL134C, strain PPH21, active compounds read low 1.02 | S. cerevisiae deletion strains, locus YDL185W, strain tfp1, active compounds read low 1 | S. cerevisiae deletion strains, locus YDL192W, strain arf1, active compounds read low 1 | S. cerevisiae deletion strains, locus YDR101C, strain arx1, active compounds read low 0.994 | S. cerevisiae deletion strains, locus YDR150W, strain NUM1, active compounds read low 1.02 | S. cerevisiae deletion strains, locus YDR162C, strain NBP2, active compounds read low 1.02 | S. cerevisiae deletion strains, locus YDR318W, strain mcm21, active compounds read low 0.978 | S. cerevisiae deletion strains, locus YDR388W, active compounds read low 0.995 | S. cerevisiae deletion strains, locus YDR502C, strain sam2, active compounds read low 1.01 | S. cerevisiae deletion strains, locus YEL061C, strain CIN8, active compounds read low 1.01 | S. cerevisiae deletion strains, locus YER110C, active compounds read low 0.994 | S. cerevisiae deletion strains, locus YER155C, strain BEM2, active compounds read low 1.01 | S. cerevisiae deletion strains, locus YER167W, strain BCK2, active compounds read low 1.02 | S. cerevisiae deletion strains, locus YGL078C, strain dbp3, active compounds read low 0.987 | S. cerevisiae deletion strains, locus YGL086W, strain mad1, active compounds read low 0.999 | S. cerevisiae deletion strains, locus YGL248W, strain PDE1, active compounds read low 1.02 | S. cerevisiae deletion strains, locus YGR078C, strain PAC10, active compounds read low 1.03 | S. cerevisiae deletion strains, locus YGR135W, strain pre9, active compounds read low 1 | S. cerevisiae deletion strains, locus YGR229C, strain SMI1, active compounds read low 1.04 | S. cerevisiae deletion strains, locus YGR252W, strain gcn5, active compounds read low 0.956 | S. cerevisiae deletion strains, locus YHR030C, strain SLT2, active compounds read low 1 and 1.02 | S. cerevisiae deletion strains, locus YHR079C, strain IRE1 (second series), active compounds read low 0.988 | S. cerevisiae deletion strains, locus YHR079C, strain IRE1, active compounds read low 1.01 | S. cerevisiae deletion strains, locus YHR094C, strain hxt1, active compounds read low 0.996 | S. cerevisiae deletion strains, locus YHR129C, strain ARP1, active compounds read low 1.01 | S. cerevisiae deletion strains, locus YHR200W, strain rpn10, active compounds read low 0.995 | S. cerevisiae deletion strains, locus YIL066C, strain RNR3, active compounds read low 1.01 | S. cerevisiae deletion strains, locus YIL073C, strain SPO22, active compounds read low 1 | S. cerevisiae deletion strains, locus YIL125W, strain kgd1, active compounds read low 1 | S. cerevisiae deletion strains, locus YIR030C, strain dcg1, active compounds read low 0.998 | S. cerevisiae deletion strains, locus YJL095W, strain BCK1, active compounds read low 1.04 and 0.991 | S. cerevisiae deletion strains, locus YJL134W, strain LCB3, active compounds read low 1.01 | S. cerevisiae deletion strains, locus YJL168C, strain set2, active compounds read low 0.998 | S. cerevisiae deletion strains, locus YJL187C, strain SWE1 (second series), active compounds read low 1.02 | S. cerevisiae deletion strains, locus YJR043C, strain POL32, active compounds read low 1 | S. cerevisiae deletion strains, locus YJR066W, strain TOR1, active compounds read low 0.934 | S. cerevisiae deletion strains, locus YJR075W, strain HOC1, active compounds read low 1.02 | S. cerevisiae deletion strains, locus YKL009W, strain mrt4, active compounds read low 0.993 | S. cerevisiae deletion strains, locus YKL068W, active compounds read low 0.987 | S. cerevisiae deletion strains, locus YKL085W, strain MDH1 (second series), active compounds read low 1 | S. cerevisiae deletion strains, locus YKL085W, strain MDH1, active compounds read low 1 | S. cerevisiae deletion strains, locus YKL190W, strain CNB1, active compounds read low 1.01 | S. cerevisiae deletion strains, locus YKR001C, strain vps1, active compounds read low 0.995 | S. cerevisiae deletion strains, locus YLR039C, strain RIC1, active compounds read low 1.07 | S. cerevisiae deletion strains, locus YLR058C, strain SHM2, active compounds read low 1.01 | S. cerevisiae deletion strains, locus YLR102C, strain apc9, active compounds read low 0.994 | S. cerevisiae deletion strains, locus YLR113W, strain HOG1, active compounds read low 0.988 | S. cerevisiae deletion strains, locus YLR262C, strain YPT6, active compounds read low 1.04 | S. cerevisiae deletion strains, locus YLR268W, strain sec22, active compounds read low 1.01 | S. cerevisiae deletion strains, locus YLR330W, strain CHS5, active compounds read low 1.01 | S. cerevisiae deletion strains, locus YLR342W, strain FKS1 (second series), active compounds read low 1.01 | S. cerevisiae deletion strains, locus YLR371W, strain rom2, active compounds read low 1 | S. cerevisiae deletion strains, locus YLR418C, strain cdc73, active compounds read low 1 | S. cerevisiae deletion strains, locus YML016C, strain PPZ1, active compounds read low 1.01 | S. cerevisiae deletion strains, locus YML032C, strain rad52, active compounds read low 0.989 | S. cerevisiae deletion strains, locus YML124C, strain tub3, active compounds read low 0.995 | S. cerevisiae deletion strains, locus YMR078C, strain ctf18, active compounds read low 0.987 | S. cerevisiae deletion strains, locus YMR223W, strain ubp8, active compounds read low 0.995 | S. cerevisiae deletion strains, locus YMR263W, strain SAP30, active compounds read low 1.03 | S. cerevisiae deletion strains, locus YMR307W, strain GAS1, active compounds read low 0.996 | S. cerevisiae deletion strains, locus YNL067W, strain RPL9B, active compounds read low 1.03 | S. cerevisiae deletion strains, locus YNL128W, strain TEP1, active compounds read low 1.03 | S. cerevisiae deletion strains, locus YNL153C, strain GIM3, active compounds read low 1.02 | S. cerevisiae deletion strains, locus YNL183C, strain NPR1, active compounds read low 0.928 | S. cerevisiae deletion strains, locus YNL233W, strain BNI4, active compounds read low 1.02 | S. cerevisiae deletion strains, locus YNL250W, strain rad50, active compounds read low 1 | S. cerevisiae deletion strains, locus YNL271C, strain bni1, active compounds read low 0.994 | S. cerevisiae deletion strains, locus YNL298W, strain CLA4, active compounds read low 1 | S. cerevisiae deletion strains, locus YNL307C, strain MCK1, active compounds read low 0.98 | S. cerevisiae deletion strains, locus YNL322C, strain KRE1, active compounds read low 1.01 | S. cerevisiae deletion strains, locus YNR052C, strain pop2, active compounds read low 0.996 | S. cerevisiae deletion strains, locus YOL006C, strain TOP1, active compounds read low 1.11 | S. cerevisiae deletion strains, locus YOL012C, strain htz1 0.734 | S. cerevisiae deletion strains, locus YOL147C, strain pex11, active compounds read low 0.996 | S. cerevisiae deletion strains, locus YOR061W, strain CKA2, active compounds read low 1.02 | S. cerevisiae deletion strains, locus YOR069W, strain VPS5, active compounds read low 1.01 | S. cerevisiae deletion strains, locus YOR136W, strain idh2, active compounds read low 0.989 | S. cerevisiae deletion strains, locus YOR144C, strain elg1, active compounds read low 0.998 | S. cerevisiae deletion strains, locus YOR184W, strain ser1, active compounds read low 0.989 | S. cerevisiae deletion strains, locus YOR231W, strain MKK1, active compounds read low 1 | S. cerevisiae deletion strains, locus YOR316C, strain cot1, active compounds read low 0.998 | S. cerevisiae deletion strains, locus YPL055C, strain LGE1, active compounds read low 1.06 | S. cerevisiae deletion strains, locus YPL241C, strain CIN2, active compounds read low 1.01 | S. cerevisiae deletion strains, locus YPL256C, strain CLN2, active compounds read low 1.01 | S. cerevisiae deletion strains, locus YPR119W, strain clb2, active compounds read low 0.985 | S. cerevisiae deletion strains, locus YPR141C, strain kar3, active compounds read low 0.993 | S. cerevisiae deletion strains, locus YPR163C, strain tif3, active compounds read low 0.989 | S. cerevisiae deletion strains, locus YPR167C, strain met16, active compounds read low 0.993 | S. cerevisiae deletion strains, strain wtn01, active compounds read low 1.01 | S. cerevisiae strains, strain wild type, active compounds read low 1.01

— PubChem BioAssay AID1159580 (chemical genetic matrix, 2015)
